Measured values: PubChem BioAssay
“And” between values parts separate entries of the source, which are not always exact repeats. Identical values can stand only once. The source made the active and inactive calls.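 How the source made its calls, unless noted: active means at least 20% inhibition of 6-phosphogluconate dehydrogenase activity; inactive means the rest.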

Assays:
[1] = stimulators of nuclear beta-catenin in C2C12, primary screen, imaging, WNT3A-conditioned medium, mouse C2C12, NPC library (AID 1117326; in the data active means nuclear beta-catenin stimulation mostly above about 4.2%, no sharp cut-off; inactive means mostly below about 10%); settings: stronger effect = higher value
[2] = growth inhibition of GSK3B-pretreated HCT116 cells – cell-based, CellTiter-Glo, 0.2 to 20 µM (AID 1117336;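 active means compounds lowering colon cancer cell viability after pretreatment blocking the GSK3B kinase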); settings: HCT116 viability after GSK3B inhibitor, at 20 µM, stronger effect = higher value
[3] = HCT116 colon cancer cell growth inhibition, primary screen, CellTiter-Glo luminescence, NPC library (AID 1117342;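 active means compounds that lower survival of HCT116 colon cancer cells in the luminescence readout, no numeric limit stated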); settings: at 20 µM (top of the series)
[4] = CellTiter-Glo luminescent readout of SW480 viability loss, NPC library primary (AID 1117343;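 active means compounds that lower viability of the colon cancer cells in the luminescence readout, with no numeric limit stated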); settings: CellTiter-Glo luminescence; at 20 µM (top of the series)
[5] = decreased DLD-1 cellular survival, CellTiter-Glo luminescent readout, NPC compound collection, primary HTS (AID 1117346;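 active means compounds that lower survival of DLD-1 colon cancer cells in the luminescence readout, no cutoff given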); settings: DLD-1 viability, CellTiter-Glo luminescence; at 20 µM (top of the series)
[6] = stimulators of insulin release from INS-1E, primary screen, cell-based, 5 mM glucose, NPC library (AID 1117329;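 active means compound raises insulin release from rat beta cells at 5 mM glucose, no numeric limit stated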); settings: rat INS-1E insulin secretion, at 10 µM, stronger effect = higher value
[7] = glucagon-like peptide 1 release enhancers, primary assay, NCI-H716 cell line, NPC library (AID 1117341;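 active means compound raises GLP1 secretion from the human gut endocrine cells, with no numeric limit stated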); settings: NCI-H716 cells, at 10 µM, stronger effect = higher value
[8] = test system: Aerobactin synthetase IucA (Klebsiella pneumoniae, hypervirulent); assay: IucA enzyme inhibition, biochemical, LOPAC library, absorbance readout (AID 1346212; call rule not given here;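 further: 100% = no compound wells and 0% = no enzyme wells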); settings: IucA enzyme assay, absorbance (OD) readout; stronger effect = lower value;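 tested at 8 µM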
[9] = molecular target: 6-phosphogluconate dehydrogenase, decarboxylating (Homo sapiens) (UniProt P52209); assay: 6PGD enzyme inhibitors, primary screen, biochemical, human, recombinant enzyme, NADPH absorbance (AID 1159550); settings: recombinant 6PGD, NADPH absorbance 341 nm; at 10 µM; stronger effect = higher value
[10] = hESC survival regulators, cell-based (AID 493140; call rule not given here;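 further: cells exposed to compounds for four days before counting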); settings: human embryonic stem cell survival screen; stronger effect = higher value
[11] = liver-stage malaria parasite growth inhibition, primary screen, cell-based, HepG2, luciferase luminescence, HepG2 viability (AID 624349; in the data active means parasite load remaining mostly below about 12%, no sharp cut-off; inactive means mostly above about 10%;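 further: 100% = mean of DMSO negative control wells on the same plate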); settings: P. berghei liver stage in HepG2, luciferase luminescence, concentration not given here; parasite load remaining: stronger effect = lower value; viability: measured here: HepG2 viability without parasites
[12] = test system: Hepatitis C virus NS3 helicase; assay: HCV NS3 helicase inhibitors, primary screen, biochemical, fluorescence polarization, LOPAC1280 library (AID 687035; in the data active means inhibition above about 37%); settings: Purified HCV NS3 helicase, Cy5-dT15 ssDNA binding fluorescence polarization; stronger effect = higher value; concentration not given here
[13] = Cy5 fluorescence quenching or enhancement artefacts, artefact control for HCV NS3 helicase inhibitor project, biochemical, LOPAC1280 (AID 687037; call rule not given here); settings: Cy5-DNA-NS3h complex fluorescence interference counterscreen
[14] = sensitizers of A549 cells to miR-34 induction, primary screen, imaging, A549 dox-inducible miR-34, nuclei and caspase counts (AID 1347080;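 active means compounds whose cell count with miR-34 switched on is under 0.7 times the count with it off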); settings: A549 miR-34 inducible, Hoechst nuclei count, 48 h
[15] = survival rescue of mitochondrial mutant cells in low glucose, primary screen, MELAS cybrids, Rieske KO mouse fibroblasts, CellTiter-Glo (AID 1508586;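 active means mean z-score across replicates of 1.96 or higher in either the MELAS or the Rieske mutant cell line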;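 further: z relative to plate mean and SD of compound and empty wells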)
[16] = molecular target: NAD(+) hydrolase SARM1 (Homo sapiens) (UniProt Q6SZW1); assay: SARM1 TIR NADase inhibitors, cell lysate, NAD-Glo luminescence (AID 1508614;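 active means compound whose remaining NAD level is above about 45 nM, limit read from the data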); settings: SAM-TIR HEK293T lysate NADase, at 1 µM, stronger effect = higher value
[17] = viability rescue of complex I mutant cybrids, primary screen, cell-based, galactose medium, ATP luminescence (AID 1645843;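 active means z-score of at least 1.8 in each of two replicates, scored against plate mean and spread of sample wells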;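 further: positive z means more ATP and so rescue of galactose-driven cybrid death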); settings: complex I mutant cybrid cells, 72 h, stronger effect = higher value

Sequence of 6-phosphogluconate dehydrogenase, decarboxylating (Homo sapiens) (P52209 whole entry, looked up): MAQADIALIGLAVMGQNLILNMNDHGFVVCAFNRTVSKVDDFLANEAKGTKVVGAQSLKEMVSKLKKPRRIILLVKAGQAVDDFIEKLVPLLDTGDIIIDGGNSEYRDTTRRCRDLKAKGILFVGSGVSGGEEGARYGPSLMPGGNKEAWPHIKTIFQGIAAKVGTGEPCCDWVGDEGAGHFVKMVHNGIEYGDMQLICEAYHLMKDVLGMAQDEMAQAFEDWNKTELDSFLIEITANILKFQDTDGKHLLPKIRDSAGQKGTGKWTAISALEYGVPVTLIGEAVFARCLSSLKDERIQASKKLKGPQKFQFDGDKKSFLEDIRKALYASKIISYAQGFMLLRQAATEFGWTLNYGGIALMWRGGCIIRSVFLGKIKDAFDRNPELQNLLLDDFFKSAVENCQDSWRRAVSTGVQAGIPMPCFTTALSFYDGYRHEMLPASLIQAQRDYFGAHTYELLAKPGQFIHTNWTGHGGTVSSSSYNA
Sequence of NAD(+) hydrolase SARM1 (Homo sapiens) (Q6SZW1 whole entry, looked up): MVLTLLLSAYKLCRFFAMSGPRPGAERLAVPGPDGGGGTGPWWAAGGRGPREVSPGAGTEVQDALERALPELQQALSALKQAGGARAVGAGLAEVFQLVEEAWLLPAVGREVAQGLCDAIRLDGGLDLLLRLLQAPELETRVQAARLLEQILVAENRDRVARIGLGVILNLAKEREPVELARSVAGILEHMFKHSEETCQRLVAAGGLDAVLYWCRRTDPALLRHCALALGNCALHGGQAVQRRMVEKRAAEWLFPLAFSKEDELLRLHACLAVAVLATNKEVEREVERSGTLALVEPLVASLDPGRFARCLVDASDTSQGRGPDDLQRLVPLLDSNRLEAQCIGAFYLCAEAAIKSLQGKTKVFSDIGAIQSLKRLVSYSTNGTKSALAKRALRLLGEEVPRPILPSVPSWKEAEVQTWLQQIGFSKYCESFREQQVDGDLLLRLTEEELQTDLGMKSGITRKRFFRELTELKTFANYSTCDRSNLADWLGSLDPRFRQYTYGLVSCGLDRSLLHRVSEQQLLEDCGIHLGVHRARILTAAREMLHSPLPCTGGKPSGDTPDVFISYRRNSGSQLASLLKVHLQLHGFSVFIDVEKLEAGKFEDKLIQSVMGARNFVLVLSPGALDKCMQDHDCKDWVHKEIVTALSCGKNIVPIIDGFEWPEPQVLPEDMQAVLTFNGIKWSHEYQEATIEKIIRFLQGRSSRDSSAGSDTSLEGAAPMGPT

**Q.** Which nuclear beta-catenin stimulation ([1]; at 10 µM) does the source give for `O=C1NCN(c2ccccc2)C12CCN(CCCOc1ccc(F)cc1)CC2` here?
**A.** 0.4% (inactive)

**Q.** And the nuclear beta-catenin stimulation ([1]; stimulation, at 2 µM)?
**A.** 8.5%

**Q.** What about the viability decrease [2] of the same compound?
**A.** 84.2% (active)

**Q.** What about the inhibition of viability [3] of the same compound?
**A.** 59.4% (active)

**Q.** And the viability decrease (inhibition) [4]?
**A.** 91% (active)

**Q.** And the viability decrease (inhibition) [5]?
**A.** 87.1% (active)

**Q.** Which nuclear beta-catenin stimulation ([1]; at 10 µM) does the source give for `C=CCN1CC[C@]23CCCC[C@H]2[C@H]1Cc1ccc(O)cc13` here?
**A.** 3.5% (inactive)

**Q.** What about the nuclear beta-catenin stimulation ([1]; stimulation, at 2 µM) of the same compound?
**A.** 0.3%

**Q.** And the insulin secretion stimulation [6]?
**A.** 12.2% (inactive)

**Q.** And the GLP1 secretion stimulation [7]?
**A.** 8.3% (inactive)

**Q.** And the remaining activity [8]?
**A.** 94.8% (inactive)

**Q.** Which inhibition [9] does the source give for `COc1c2c(cc3c1OCO3)[C@]13C=C[C@H](OC)C[C@H]1N(C2)C[C@@H]3O` here?
**A.** -2.74% (inactive)

**Q.** For `CC(=O)OC1CCC2(C)C(=CCC3C4CCC(=O)C4(C)CCC32)C1` (stereo not drawn), which inhibition [9] is on record?
**A.** 2.3% (inactive)

**Q.** Which inhibition [9] does the source give for `COP(=O)(NC(C)=O)SC` (stereo not drawn) here?
**A.** -9.95% (inactive)

**Q.** With `CC(C)=CCC[C@]1(C)C=Cc2c(O)c3c(c(CC=C(C)C)c2O1)O[C@]12C(=C[C@@H]4C[C@H]1C(C)(C)O[C@@]2(C/C=C(/C)C(N)=O)C4=O)C3=O` as the compound, how does the inhibition [9] read?
**A.** -5.75% (inactive)

**Q.** For `CC(=O)[C@H]1CC[C@H]2[C@@H]3CC[C@H]4C[C@@H](O)CC[C@]4(C)[C@H]3CC[C@]12C`, which inhibition [9] is on record?
**A.** -19.3% (inactive)

**Q.** Which nuclear beta-catenin stimulation ([1]; at 10 µM) does the source give for `CCOP(=S)(OCC)SCSc1ccc(Cl)cc1` here?
**A.** 1.3% (inactive)

**Q.** What about the nuclear beta-catenin stimulation ([1]; stimulation, at 2 µM) of the same compound?
**A.** -1.3%

**Q.** And the insulin secretion stimulation [6]?
**A.** -1.15% (inactive)

**Q.** And the GLP1 secretion stimulation [7]?
**A.** -0.9% (inactive)

**Q.** For `CCOC(=O)c1ccccc1C(=O)OCC`, which nuclear beta-catenin stimulation ([1]; at 10 µM) is on record?
**A.** -0.2% (inactive)

**Q.** What about the nuclear beta-catenin stimulation ([1]; stimulation, at 2 µM) of the same compound?
**A.** -0.3%

**Q.** What about the insulin secretion stimulation [6] of the same compound?
**A.** 2.85% (inactive)

**Q.** And the GLP1 secretion stimulation [7]?
**A.** 0.4% (inactive)

**Q.** With `CC[C@H]1/C=C\C=C\C[C@H](C)[C@@H](O)[C@](C)(O)C(=O)[C@H](C)[C@@H](O)C(C)C(=O)[C@H](C)[C@H](O)[C@@H](C)/C=C/C(=O)OC2C(C)[C@H](CC1)O[C@@]1(CC[C@@H](C)[C@@H](CC(C)O)O1)[C@@H]2C` (stereo partly drawn) as the compound, how does the inhibition [9] read?
**A.** -4.41% (inactive)

**Q.** For `CO[C@H]1C[C@H](O[C@H]2CC[C@]3(C=O)[C@H]4CC[C@]5(C)[C@@H](C6=CC(=O)OC6)CC[C@]5(O)[C@@H]4CC[C@]3(O)C2)O[C@H](C)[C@H]1O`, which inhibition [9] is on record?
**A.** -5.2% (inactive)

**Q.** Which results are given for `COCC(C)N(C(=O)CCl)c1c(C)csc1C` (stereo not drawn)?
**A.** nuclear beta-catenin stimulation ([1]; at 10 µM): 0.5% (inactive); nuclear beta-catenin stimulation ([1]; stimulation, at 2 µM): 2.6%; insulin secretion stimulation [6]: 0.7% (inactive); GLP1 secretion stimulation [7]: -0.9% (inactive)

**Q.** For `C=C[C@H]1CN2CCC1C[C@H]2[C@H](OC(=O)OCC)c1ccnc2ccc(OC)cc12` (stereo partly drawn), which inhibition [9] is on record?
**A.** 4.32% (inactive)

**Q.** Which inhibition [9] does the source give for `CCOCN(C(=O)CCl)c1c(C)cccc1CC` here?
**A.** 4.9% (inactive)

**Q.** Which inhibition [9] does the source give for `COc1cc2c(cc1OC)C(=O)c1ccc(OC)c(OC)c1OCC(=O)C2` here?
**A.** -4.44% (inactive)

**Q.** For `CC[C@H](C)C(=O)O[C@@H]1C[C@@]2(C)[C@H](c3ccoc3)OC(=O)C[C@]23OC2(C)O[C@@]34[C@H](OC(=O)C(C)C)C3(O)[C@@H](OC(=O)[C@@]5(C)O[C@@H]5C)C5(C)C[C@]3(O)[C@](C)([C@H]5CC(=O)OC)[C@@]14O2` (stereo partly drawn), which inhibition [9] is on record?
**A.** 3.98% (inactive)

**Q.** With `CN1C[C@H](CNC(=O)OCc2ccccc2)C[C@@H]2c3cccc4c3c(cn4C)C[C@H]21` as the compound, how does the survival [10] read?
**A.** 2.67 (inactive)

**Q.** And the parasite load remaining [11]?
**A.** 77.5% (inactive) and 64.4% (inactive)

**Q.** What about the viability [11] of the same compound?
**A.** 74.4% and 69.2%

**Q.** What about the inhibition [12] of the same compound?
**A.** -2% (inactive)

**Q.** What about the fluorescence ratio (interference) [13] of the same compound?
**A.** 1 (inactive)

**Q.** And the nuclear beta-catenin stimulation ([1]; at 10 µM)?
**A.** 53.7% (active)

**Q.** And the nuclear beta-catenin stimulation ([1]; stimulation, at 2 µM)?
**A.** 5.7%

**Q.** What about the viability decrease [2] of the same compound?
**A.** 93.3% (active)

**Q.** And the inhibition of viability [3]?
**A.** 94% (active)

**Q.** And the viability decrease (inhibition) [4]?
**A.** 101% (active)

**Q.** And the viability decrease (inhibition) [5]?
**A.** 92.2% (active)

**Q.** What about the inhibition [9] of the same compound?
**A.** -7.03% (inactive)

**Q.** And the remaining activity [8]?
**A.** 130% (inactive)

**Q.** And the fold change ([14]; stronger effect = lower value)?
**A.** 0.705 (inactive) and 0.866 (inactive) and 0.969 (inactive)

**Q.** And the fold change ([14]; measured here: relative caspase fold change +Dox/-Dox)?
**A.** 1.05 and 1.44 and 0.756

**Q.** And the cell count ([14]; measured here: total cells with miR-34 induction, stronger effect = lower value)?
**A.** 1820 and 6760 and 7430

**Q.** What about the cell count ([14]; measured here: total cells without miR-34 induction) of the same compound?
**A.** 2580 and 7810 and 7670

**Q.** What about the z-score ([15]; MELAS cybrid survival, CellTiter-Glo 48 h, stronger effect = higher value) of the same compound?
**A.** 0.443 (inactive)

**Q.** What about the z-score ([15]; Rieske KO mouse fibroblast survival, CellTiter-Glo 72 h) of the same compound?
**A.** 0.114

**Q.** And the remaining NAD [16]?
**A.** 10 nM (inactive)

**Q.** What about the z-score [17] of the same compound?
**A.** -1.27 (inactive) and -0.62 (inactive)

**Q.** For `C[C@]12C=CC(=O)C=C1CC[C@@H]1[C@@H]2CC[C@]2(C)C(=O)CC[C@@H]12`, which inhibition [9] is on record?
**A.** -9.35% (inactive)

**Q.** With `Cc1c(O)c(C(=O)CC(C)C)c2oc3c(C(=O)CC(C)C)c(O)c(C)c(O)c3c2c1O` as the compound, how does the inhibition [9] read?
**A.** 0.288% (inactive)

**Q.** What does the source list for `CC1(C)[C@H](C=C(Cl)Cl)[C@@H]1C(=O)OCc1c(F)c(F)cc(F)c1F`?
**A.** nuclear beta-catenin stimulation ([1]; at 10 µM): -2.8% (inactive); nuclear beta-catenin stimulation ([1]; stimulation, at 2 µM): -1.8%; insulin secretion stimulation [6]: 0.45% (inactive); GLP1 secretion stimulation [7]: -5.4% (inactive)

**Q.** Which inhibition [9] does the source give for `CCN1CC2(COC)C(O)CC(OC)C34C5CC6(O)C(OC)C(O)C(OC(C)=O)(C5C6OC(=O)c5ccccc5)C(C(OC)C23)C14` (stereo not drawn) here?
**A.** 17.1% (inactive)

**Q.** For `C/C=C(\C)C(=O)OC1CCC2(C)C3CCC4C5(O)CC(O)C6(O)C(CN7CC(C)CCC7C6(C)O)C5(O)CC42OC13O` (stereo not drawn), which inhibition [9] is on record?
**A.** 6.21% (inactive)
